Reference: PubChem BioAssay (EPA / NIEHS)
Activity calls are given as the source filed them. The calls were made as follows: active = hit-call score of the fitted dose curve at least 0.9, where 1 is the maximum; inactive = score below 0.9.

Columns and labels:
[1] = APR_HepG2_CellCycleArrest_24hr: Apredica 24-hour HepG2 Assay for Cell Cycle Arrest (AID 2282905); details: imaging, actives raise or lower the signal;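 also: cell cycle arrest scored as ratio of 2N to 4N nuclear DNA content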
Outline: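 HepG2 cells were exposed to compounds at 0.39–200 uM (ten concentrations, duplicate) in 0.5% v/v DMSO for 24 hr. After formaldehyde fixation and Triton permeabilization, Hoechst 33342-stained nuclei were imaged at 20x; DNA content was quantified, with bidirectional fitting against DMSO.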

[2] = APR_HepG2_NuclearSize_24hr: Apredica 24-hour HepG2 Assay for Nuclear Size (AID 2282907); details: high-content imaging, actives raise or lower the signal
Outline: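 HepG2 human liver cells were exposed for 24 hr to compounds at 0.39–200 uM (ten concentrations, duplicate) in 0.5% v/v DMSO. They were then formaldehyde-fixed, Triton-permeabilized and Hoechst 33342-stained, and nuclear diameter was imaged at 20x. Bidirectional fits were made against DMSO.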

[3] = APR_HepG2_CellLoss_24hr: Apredica 24-hour HepG2 Assay for Cell Loss (AID 2282908); details: high-content imaging;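 as to AC50: fit in both directions so a hit may be cell loss or gain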
Outline: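 Compounds were tested at 0.39–200 uM in duplicate with 0.5% v/v DMSO final. Cells were then fixed in 3.7% formaldehyde, Hoechst 33342 nuclei were imaged at 20x by HCS, and cell number was fitted bidirectionally against DMSO.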

[4] = APR_HepG2_MicrotubuleCSK_24hr: Apredica 24-hour HepG2 Assay for Microtubule CSK Stabilty (AID 2282909); details: HepG2 microtubule cytoskeleton imaging, actives raise or lower the signal
Outline: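 HepG2 cells exposed 24 h to compounds at 0.39–200 uM (duplicate, 0.5% v/v DMSO final), then fixed, permeabilized and immunostained for alpha-tubulin with Hoechst 33342. Cytoskeleton imaged at 20x; bidirectional fit versus DMSO baseline.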

[5] = APR_HepG2_MitoticArrest_24hr: Apredica 24-hour HepG2 Assay for Mitotic Arrest (AID 2282910); details: high-content imaging, actives raise or lower the signal
Outline: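 HepG2 human liver cells were exposed to compounds at 0.39–200 uM (10 concentrations, duplicate) in 0.5% v/v DMSO for 24 hr, then fixed and immunostained for phospho-histone H3 with Hoechst 33342. Mitotic arrest came from HCS fluorescent imaging, fitted bidirectionally against DMSO.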

[6] = APR_HepG2_MitoMembPot_24hr: Apredica 24-hour HepG2 Assay for Mitochondrial Membrane Potential (AID 2282911); details: imaging, actives raise or lower the signal
Outline: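 HepG2, 24 hr dosing, 10 concentrations 0.39–200 uM, 0.5% DMSO final. Live-cell MitoTracker Red CMXRos 250 nM 30 min, then 3.7% formaldehyde fix. HCS fluorescence imaging, 20x; bidirectional fit vs DMSO baseline.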

[7] = APR_HepG2_MitoMass_24hr: Apredica 24-hour HepG2 Assay for Mitochondrial Mass (AID 2282912); details: high-content imaging, actives raise or lower the signal
Outline: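 Human HepG2 liver cells were exposed for 24 hr to compounds at 0.39–200 uM (duplicates, 0.5% v/v DMSO final). They were stained live with 250 nM MitoTracker Red CMXRos for 30 min, fixed in 3.7% formaldehyde, and imaged by HCS fluorescence; signals were fitted bidirectionally against DMSO.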

[8] = APR_HepG2_CellCycleArrest_72hr: Apredica 72-hour HepG2 Assay for Cell Cycle Arrest (AID 2282914); details: high-content imaging, actives raise or lower the signal
Outline: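 HepG2, 72 hr exposure, 10-point 0.39–200 uM, duplicate, 0.5% DMSO final. Fix 3.7% formaldehyde 30 min RT, Triton X-100 0.5%, Hoechst 33342 2 ug/mL. ArrayScan 20x, six fields/well; DNA content per nucleus; bidirectional fit vs DMSO.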

[9] = APR_HepG2_CellLoss_72hr: Apredica 72-hour HepG2 Assay for Cell Loss (AID 2282915); details: high-content imaging
Outline: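 HepG2 cells were exposed for 72 hr to compounds at 0.39–200 uM (ten concentrations, duplicate) in 0.5% v/v final DMSO. Nuclei were stained with Hoechst 33342 after 3.7% formaldehyde fixation, imaged at 20x, and counted; fits bidirectional versus DMSO.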

[10] = APR_HepG2_P-H2AX_72hr: Apredica 72-hour HepG2 Assay for H2AX Phosphorylation (AID 2282916); details: imaging, actives raise or lower the signal;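 also: phospho-histone H2A.x immunostain intensity per cell marking DNA damage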
Outline: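 HepG2 human liver cells were exposed for 72 hr to compounds at 0.39–200 uM (10 concentrations, duplicate per plate) in 0.5% v/v DMSO. Fixed, permeabilized cells were immunolabeled for phospho-histone H2A.x with Hoechst 33342 and imaged by HCS fluorescence; bidirectional fit versus DMSO.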

[11] = APR_HepG2_MitoMembPot_72hr: Apredica 72-hour HepG2 Assay for Mitochondrial Membrane Potential (AID 2282917); details: imaging, actives raise or lower the signal
Outline: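 HepG2 cells exposed 72 h to compounds at 0.39–200 uM (0.5% v/v DMSO, duplicates); MitoTracker Red CMXRos 250 nM loaded 30 min before 3.7% formaldehyde fixation, imaged by HCS fluorescence. Bidirectional fit versus DMSO.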

[12] = APR_HepG2_MitoticArrest_72hr: Apredica 72-hour HepG2 Assay for Mitotic Arrest (AID 2282918); details: high-content imaging, actives raise or lower the signal
Outline: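 HepG2, 72 hr exposure, 0.39–200 uM in duplicate, 0.5% v/v DMSO final. Formaldehyde-fixed, Triton-permeabilized, anti-phospho-histone H3/FITC plus Hoechst. ArrayScan imaging at 20x; curves fit bidirectionally against DMSO baseline.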

[13] = APR_HepG2_MicrotubuleCSK_72hr: Apredica 72-hour HepG2 Assay for Microtubule CSK Stabilty (AID 2282919); details: HepG2 microtubule cytoskeleton, high-content imaging, actives raise or lower the signal
Outline: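 HepG2 human liver cells were dosed for 72 h at ten concentrations from 0.39 to 200 uM in duplicate (0.5% v/v DMSO final). Fixed, permeabilized cells were immunostained for alpha-tubulin (Cy5) with a Hoechst counterstain and imaged at 20x.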

[14] = APR_HepG2_StressKinase_72hr: Apredica 72-hour HepG2 Assay for Stress Kinase (AID 2282921); details: HepG2 stress kinase (phospho-c-Jun) imaging, actives raise or lower the signal
Outline: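 Cells were exposed for 72 h to ten concentrations (0.39–200 uM, duplicate) at 0.5% v/v DMSO final, then fixed with 3.7% formaldehyde, permeabilized and immunostained for phospho-c-Jun (Cy3 secondary) with Hoechst nuclear counterstain.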

[15] = APR_HepG2_StressKinase_24hr: Apredica 24-hour HepG2 Assay for Stress Kinase (AID 2282922); details: HepG2 stress kinase (phospho-c-Jun) imaging, actives raise or lower the signal
Outline: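 HepG2 cells exposed 24 hr to compound at 0.39–200 uM (10 concentrations, duplicate), 0.5% v/v DMSO final. Fixed in 3.7% formaldehyde, permeabilized with Triton X-100, immunolabeled for phospho-c-Jun with Hoechst 33342; HCS fluorescence imaging, bidirectional fit versus DMSO.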

[16] = APR_HepG2_MitoMass_72hr: Apredica 72-hour HepG2 Assay for Mitochondrial Mass (AID 2282924); details: high-content imaging, actives raise or lower the signal;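 also: MitoTracker Red CMXRos stain intensity per cell imaged as mitochondrial mass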
Outline: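 HepG2 cells were exposed for 72 hr to compounds at 0.39–200 uM (ten concentrations, duplicate, 0.5% v/v DMSO final). Live cells were stained with 250 nM MitoTracker Red CMXRos for 30 min, then fixed in 3.7% formaldehyde and imaged by HCS fluorescence.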

[17] = APR_HepG2_NuclearSize_72hr: Apredica 72-hour HepG2 Assay for Nuclear Size (AID 2282925); details: high-content imaging, actives raise or lower the signal
Outline: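 HepG2 cells were exposed to compounds at ten concentrations from 0.39 to 200 uM (duplicate, 0.5% DMSO final) for 72 hr. After fixation in 3.7% formaldehyde, nuclei were stained with Hoechst 33342 (2 ug/mL) and imaged at 20x.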

[18] = APR_HepG2_p53Act_72hr: Apredica 72-hour HepG2 Assay for p53 Activation (AID 2282923); details: high-content imaging, actives raise or lower the signal;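 also: average cellular p53 protein immunofluorescence intensity in HepG2 cells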
Outline: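 Cells were dosed for 72 hr with compounds at 0.39–200 uM in duplicate (final DMSO 0.5% v/v), then fixed in 3.7% formaldehyde, permeabilized with Triton X-100 and immunostained for p53 (Cy5) with Hoechst 33342 nuclear counterstain.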

[19] = APR_HepG2_P-H2AX_24hr: Apredica 24-hour HepG2 Assay for H2AX Phosphorylation (AID 2282920); details: high-content imaging, actives raise or lower the signal
Outline: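 HCS fluorescence imaging of phospho-H2A.x immunostain (with Hoechst 33342 nuclear counterstain) in HepG2 after 24 hr compound exposure; 10 concentrations, 0.39–200 uM, duplicate wells, 0.5% v/v DMSO. Gain or loss of signal fitted relative to DMSO baseline.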

Measured: AC50

O=[N+]([O-])C(Br)(CO)CO
active: [1] 116 µM | [3] 25.6 µM | [6] 84.6 µM | [9] 35.5 µM | [17] 163 µM
not listed: [18] | [19]
inactive: all other assays above

CC(C)(C)OOC(=O)c1ccccc1
active: [2] 38.6 µM | [3] 33.3 µM | [4] 48.2 µM | [5] 20.5 µM | [6] 33.8 µM | [7] 34.1 µM | [8] 21.8 µM | [9] 26.6 µM | [10] 35.1 µM | [11] 20.1 µM | [12] 23.1 µM | [14] 50 µM | [18] 21.5 µM | [16] 54 µM
inactive: [1] | [13] | [15] | [17]

Clc1ccc(C(c2ccc(Cl)cc2)C(Cl)(Cl)Cl)cc1
inactive: [1] | [4] | [8] | [13] | [14] | [18] | [16] | [17]
active: [2] 56.5 µM | [3] 57.9 µM | [5] 50.1 µM | [6] 30.3 µM | [7] 44.4 µM | [9] 50.5 µM | [10] 50.2 µM | [11] 30.4 µM | [12] 42.6 µM | [15] 51.9 µM

N#CC(Br)Br
active: [3] 115 µM | [4] 169 µM | [5] 45.4 µM | [7] 86.6 µM | [9] 96.9 µM | [10] 96.9 µM | [12] 73.6 µM
not listed: [18] | [19]
inactive: all other assays above

Clc1ccccc1Cl
not listed: [18] | [19]
inactive: all other assays above

CCOc1cccc(C2(N3CCN(c4ccccc4)CC3)CCC(C)CC2)c1 (stereo unspecified)
not listed: [19]
inactive: all other assays above

OCCOCCO
not listed: [18]
inactive: all other assays above

CCC12COCN1COC2
active: [1] 45.1 µM | [5] 93.6 µM | [10] 82.1 µM | [12] 83.2 µM | [15] 99.5 µM | [18] 79.2 µM
not listed: [19]
inactive: all other assays above
